Screening results: PubChem BioAssay, National Center for Advancing Translational Sciences (NCATS)
Tau ThT inhib: tau fibrillization inhibition (ThT binding) | AID 1460 | recombinant tau K18 P301L, heparin-induced fibrillization, ThT fluorescence | 270,000 compounds, 2.1% hits | Potency, µM (top dose mostly 57.4 µM), for the others: top-dose activity, negative = inhibition, hits mostly inhibitors | P10636; note: % is set by controls: 0 for no effect and ±100 for the full control effect; nearly all actives have a fitted effect of over 55% in size
Target sequence (P10636 561-689 P618L limits assumed): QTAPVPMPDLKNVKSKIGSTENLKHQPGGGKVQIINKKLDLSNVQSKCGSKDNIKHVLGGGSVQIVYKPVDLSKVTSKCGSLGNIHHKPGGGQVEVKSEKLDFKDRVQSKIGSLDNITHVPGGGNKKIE
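Using a mix of unlabeled (15 uM) and Alexa 594-labeled (0.24 uM) tau K18 P301L, heparin-triggered fibrillization over 6 hr at 37 C was scored by ThT fluorescence.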
HttQ103 aggreg: inhibitors of mutant huntingtin aggregate formation in PC12 cells; PC12 HttQ103-GFP aggregates, Acumen cytometry, 40 h; 220,000 compounds, 1.1% hits; Potency, µM (top dose mostly 46.1 µM), inactives show at the top dose activity change, negative = inhibition, hits mostly inhibitors; AID 1688; note: % is set by controls: 0 for no effect and ±100 for the full control effect; nearly all actives have a fitted effect of over 60% in size
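Quantitative HTS on tebufenozide-induced (100 nM) PC12 cells stably expressing polyQ103 Huntingtin exon 1–GFP. Reduction of bright GFP aggregates, detected by laser scanning cytometry after lysis, identified actives across the titration.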
Tau FP inhib: blocks human tau fibril formation measured by polarization; P10636; K18 P301L tau heparin fibrillization, Alexa594 FP, 6 h; Potency, µM (highest dose often 57.7 µM), for inactives: top-dose activity, negative = inhibition, actives largely listed as inhibitors; 280,000 compounds, 0.39% hits; AID 1468; note: % is set by controls: 0 for no effect and ±100 for the full control effect; nearly all actives have a fitted effect of over 55% in size
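Human K18 P301L fragment (15 uM unlabeled plus 0.24 uM Alexa 594-labeled) in 100 mM sodium acetate pH 7 with compound, aggregation induced by 20 uM heparin for 6 hr at 37 C. ThT (30 uM) added for 1 hr, then Alexa 594 FP read.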
Tau fluor cs: counter-screen for tau fibril formation inhibitors | tau K18 P301L Alexa594 fluorescence, heparin fibrillization | Potency, µM (series often up to 57.7 µM), for the others: top-dose activity change, negative = decrease | 280,000 compounds, 0.93% hits; note: % is set by controls: 0 for no effect and ±100 for the full control effect; nearly all actives have a fitted effect of over 55% in size
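Human tau K18 P301L (15 uM unlabeled, 0.24 uM Alexa 594-labeled) in 100 mM sodium acetate pH 7 with 20 uM heparin, 6 hr at 37 C. ThT 30 uM added, 1 hr ambient; Alexa 594 FP and total fluorescence read at 555/632 nm.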
HTT ATP protect: Huntington cell model cytoprotection by ATP luminescence. 230,000 compounds, 0.14% hits. PC12 HTT-Q103 induced, cytoprotection, ATP luminescence, 40 h. Potency, µM (series often up to 56.4 µM), for inactives: cytoprotection (ATP increase), hits mostly activators; note: % of control where 0% means no effect; nearly all actives have a fitted effect of over 45% in size
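ATP quantification (ATPlite) reports survival of PC12 cells in which tebufenozide, 100 nM final, switches on Htt exon 1 with 103 glutamines linked to GFP; compounds are titrated.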
The depositor's hits bear a star; [ ] = dose if it differs, or a comment. This is a sample that favours compounds with a hit; in the whole collection about 3.7% have one here. Calls come from the whole dose curve; as a rule, active = well fitted curve in the direction sought with a large enough effect; inconclusive = small, poorly fitted or top-dose-only effect, or another doubt; inactive = no such curve, though single readings can be large; an effect the other way counts as inactive or inconclusive. Potency is the fitted concentration of half-maximal effect.

CC(=O)c1cccc(NC(=O)CCc2c(C)nc3c(-c4ccc(F)cc4)c(C)nn3c2C)c1 was read as Tau ThT inhib 11%, Tau FP inhib -21% and Tau fluor cs -24%.
`CC1Cc2nc(SCC(N)=O)n(Cc3ccccc3)c(=O)c2S1` (stereo unspecified) gave Tau ThT inhib -2%, HttQ103 aggreg -22%[9.22 µM], Tau FP inhib -5%, Tau fluor cs -5% and HTT ATP protect -4%.
Screening Cc1ccc(CNC(=O)c2c[nH]n3c(=O)c(Cc4ccc(F)cc4Cl)c(C)nc23)cc1 returned Tau ThT inhib 28µM*, Tau FP inhib -5% and Tau fluor cs inconclusive.
For Cc1cccc(C(=O)N/N=C/c2ccc[nH]2)c1 the results were Tau ThT inhib inconclusive, HttQ103 aggreg -4%, Tau FP inhib 3% and Tau fluor cs -11%.
CC(=O)Nc1ccc(SCC(=O)c2cc(C)n(-c3ccccc3)c2C)cc1 was read as Tau ThT inhib inconclusive, HttQ103 aggreg -11%, Tau FP inhib 10%, Tau fluor cs -29% and HTT ATP protect 9%[10 µM].
Screening COC(=O)/C=C1\SC(N2CCOCC2)=C(c2ccc(OC)cc2)C1=O returned Tau ThT inhib 28µM*, HttQ103 aggreg -6%, Tau FP inhib inconclusive, Tau fluor cs -20% and HTT ATP protect -32%.
Screening N[C@@H](Cc1nn[nH]n1)C(=O)O returned HTT ATP protect -22%[10 µM].
Screening COc1cc(-c2nc3cnccn3c2Nc2ccc(C(C)C)cc2)ccc1O returned Tau ThT inhib -8%, HttQ103 aggreg inconclusive, Tau FP inhib -3%, Tau fluor cs inconclusive and HTT ATP protect -89%.
`O=C(Nc1ccc(N2CCN(C(=O)c3ccccc3)CC2)cc1)c1ccc(Br)o1` gave Tau ThT inhib inconclusive, HttQ103 aggreg inconclusive, Tau FP inhib 5%, Tau fluor cs -24% and HTT ATP protect 1%[0.074 µM].
For CCCOc1ccc(OCC(=O)c2[nH]c(C)c(C(C)=O)c2C)cc1 the results were Tau ThT inhib inconclusive, HttQ103 aggreg 8.9µM*, Tau FP inhib 9%, Tau fluor cs -9% and HTT ATP protect -6%.
`N=C(N)SCCSC(=N)N` gave HTT ATP protect -1%[10 µM].
CCC(=O)Nc1ccc2nc3c(=O)n(C)c(=O)n(C)c3nc2c1 was read as Tau ThT inhib -14%, Tau FP inhib -5% and Tau fluor cs -7%.
For CCOc1ccc(S(=O)(=O)Nc2cc(Cl)ccc2O)cc1 the results were Tau ThT inhib 0%, HttQ103 aggreg 22µM*, Tau FP inhib 13%, Tau fluor cs inconclusive and HTT ATP protect 16%[10 µM].
O=[N+]([O-])c1ccc2c(c1Nc1ccccc1)=NC1(CCCCC1)N=2 was read as Tau ThT inhib inconclusive, HttQ103 aggreg inconclusive, Tau FP inhib -5%, Tau fluor cs -21% and HTT ATP protect -21%.
Screening O=C(COC(=O)CCc1c[nH]c2ccccc12)NC(c1ccccc1)c1ccccc1 returned Tau ThT inhib -9%, HttQ103 aggreg 15%, Tau FP inhib inconclusive, Tau fluor cs 14µM*[quencher] and HTT ATP protect 12%[10 µM].
Oc1ccc2ccccc2c1/C=N/Nc1ccccc1 was read as Tau ThT inhib 18µM*, HttQ103 aggreg inconclusive, Tau FP inhib inconclusive, Tau fluor cs 11µM*[quencher] and HTT ATP protect 42%[10 µM].
O=c1cc(CN2CCN(Cc3ccccc3)CC2)c2cc3c(cc2o1)CCC3 was read as Tau ThT inhib -12%, HttQ103 aggreg 20%[9.22 µM], Tau FP inhib -7%, Tau fluor cs -15% and HTT ATP protect 6%[10 µM].
For Nc1nc(-c2ccccc2)c(N=Nc2cccnc2)s1 the results were Tau ThT inhib 2.8µM*, HttQ103 aggreg -2%, Tau FP inhib 4%, Tau fluor cs inconclusive and HTT ATP protect -48%.
`CCn1ccc2cc(OC)ccc2c1=S` gave Tau ThT inhib inconclusive, HttQ103 aggreg 19%, Tau FP inhib -5%, Tau fluor cs 2% and HTT ATP protect 2%.
CCCCC/C=C\C\C=C/C=C/C=C/[C@@H](SCC(NC(C)=O)C(=O)O)[C@@H](O)CCCC(=O)O (stereo partly specified) was read as Tau ThT inhib -9%, Tau FP inhib 4%, Tau fluor cs -9% and HTT ATP protect -6%.
Screening CCN(CCNC(=O)Nc1ccc(Cl)cc1)c1ccccc1 returned Tau ThT inhib inconclusive, HttQ103 aggreg inconclusive, Tau FP inhib 14%, Tau fluor cs 16µM*[quencher] and HTT ATP protect -47%.
Screening CCCCCC(=O)c1ccc(O)cc1O returned Tau ThT inhib -7%, HttQ103 aggreg 0.14µM*, Tau FP inhib -5%, Tau fluor cs -18% and HTT ATP protect -11%.
For CC(=O)Nc1ccc(-c2csc(Nc3ncccn3)n2)cc1 the results were Tau ThT inhib -17%, HttQ103 aggreg 35%, Tau FP inhib 5%, Tau fluor cs -26% and HTT ATP protect -22%.
`O=C(CNc1ccc2c(c1)OCO2)N/N=C\c1cn(Cc2ccccc2)c2ccccc12` gave Tau ThT inhib inconclusive, HttQ103 aggreg 26%, Tau FP inhib 2%, Tau fluor cs 10µM*[quencher] and HTT ATP protect 19%[10 µM].
For COc1ccc(NC(=O)c2cc3c(-c4ccc(OC)c(OC)c4)nn(C)c3s2)cc1OC the results were Tau ThT inhib inconclusive, HttQ103 aggreg -58%, Tau FP inhib -2%, Tau fluor cs 3.5µM*[quencher] and HTT ATP protect -96%.
CCOC(=O)C1CCCN(C(=O)c2ccc(NC(=O)c3nsc4ccccc34)cc2)C1 (stereo unspecified) was read as Tau ThT inhib -14%, Tau FP inhib 5% and Tau fluor cs -10%.
Screening CCOc1ccc(NS(=O)(=O)c2ccc3[nH]c4c(c3c2)CCCC4)cc1 returned Tau ThT inhib -1%, Tau FP inhib -1% and Tau fluor cs 13µM*[quencher].
Screening COc1cc(/C=C/C(=O)c2ccc(NS(=O)(=O)c3ccc(C)cc3)cc2)cc(OC)c1O returned Tau ThT inhib 11µM*, HttQ103 aggreg 11%[9.22 µM], Tau FP inhib 15%, Tau fluor cs 14µM*[quencher] and HTT ATP protect 5%[10 µM].
